KB-3-1 cytotox: KB-3-1 parental cell cytotoxicity. KB-3-1 viability, CellTiter-Glo ATP luminescence, 72 h. Potency, µM (highest dose often 46.1 µM), usual class: cytotoxic. actives 1.4% (n = 400,000). AID 1347075; note: nearly all actives have a fitted effect of over 60% in size
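72 h, 37 °C compound treatment of KB-3-1 parental cells; CellTiter-Glo added, 10 min, luminescence read. Data corrected against DMSO-only plates and normalized before curve fitting.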
HT1080 IDH1KD tx: HT-1080 IDH1 knockdown cell toxicity (counter line) | HT-1080 IDH1 knockdown viability, ATP luminescence, 48 h | Potency, µM (highest dose often 46.1 µM), for inactives: at the highest dose activity, negative = toxicity, hits mostly cytotoxic | actives 2% (n = 360,000);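 note: 0% = DMSO wells and -100% = cell-free medium wells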
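Using the IDH1-knockdown HT-1080 line run in the same batch and compound series as the NT line, viability after 48 h at 37 °C was determined by CellTiter-Glo luminescence and expressed as % activity.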
DT40 TDP1 CPT: growth inhibition of DT40 Tdp1-/-;hTDP1 cells with camptothecin (screen for TDP1 inhibitors); chicken DT40 Tdp1-/-;hTDP1 cells + 20 nM CPT, ATP luminescence, 48 h; Potency, µM (titrated, usually from 46.2 µM), for inactives: top-dose activity change, negative = growth inhibition, usual class: inhibitors; actives 12% (n = 420,000); note: nearly all actives have a fitted effect of over 55% in size
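Chicken DT40 Tdp1-/- cells complemented with human TDP1, 400 cells/well, exposed to compounds plus 20 nM camptothecin for at least 48 h at 37 C; viability read as ATP content by CellTiter-Glo luminescence.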
DT40 TDP1 no CPT: qHTS for Inhibitors of human tyrosyl-DNA phosphodiesterase 1 (TDP1): qHTS in cells in absence of CPT. DT40 Tdp1-/- hTDP1 cells, no CPT, ATP luminescence, 48 h. actives 15% (n = 420,000). Potency, µM (titrated, usually from 46.2 µM), for the others: top-dose activity change, negative = growth inhibition, most hits filed as inhibitors. AID 686978, 2013; note: nearly all actives have a fitted effect of over 55% in size
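Chicken DT40 Tdp1-/- cells complemented with human TDP1, screened without camptothecin (DMSO vehicle only), 400 cells/well. Compounds pin-transferred, cells incubated at 37 °C for at least 48 hr. Growth read as ATP-dependent luminescence (CellTiter-Glo, 30 min at RT).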
KB-V1 cytotox: kills drug-selected multidrug resistant KB-V1 cells; actives 3.4% (n = 400,000); KB-V1 MDR cells viability, CellTiter-Glo, 72 h; Potency, µM (titrated, usually from 46.1 µM), hits mostly cytotoxic; note: nearly all actives have a fitted effect of over 60% in size
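Readout: CellTiter-Glo luminescence, 10 min after addition. Cells: KB-V1 MDR subline, 72 h at 37 degrees C with compound. Analysis: corrected, normalized data fitted to concentration-effect curves.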
HT1080-NT tox: kills 2HG-producing HT-1080-NT fibrosarcoma cells | HT-1080-NT fibrosarcoma viability, CellTiter-Glo ATP luminescence, 48 h | actives 1.6% (n = 360,000) | AID 686970 | Potency, µM (doses to about 46.1 µM), for inactives: at the highest dose activity, negative = less viability, usual class: cytotoxic;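 note: NT is the 2HG producing partner of a matched IDH1 knockdown line; 0% = DMSO-treated cells and -100% = media-only wells without cells; nearly all actives have a fitted effect of over 55% in size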
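Compounds were tested in concentration-response format on HT-1080-NT cells for 48 hours at 37 degrees C. Cell viability came from CellTiter-Glo luminescence; curves were classified by r2, response magnitude and activity.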
* = called active by the depositor; i = inactive; ? = inconclusive; . = no result shown; ! = not confirmed by another sample; [ ] = remark or other dose. In the library only some 19% were active in any assay of this set; here they are far more common. Calls come from the whole dose curve; as a rule, active = well fitted curve in the direction sought with a large enough effect; inconclusive = small, poorly fitted or top-dose-only effect, or another doubt; inactive = no such curve, though single readings can be large; an effect the other way counts as inactive or inconclusive. Unless noted, % is set by controls: 0 for no effect and ±100 for the full control effect; potency is the fitted concentration of half-maximal effect.

SMILES | KB-3-1 cytotox | HT1080 IDH1KD tx | DT40 TDP1 CPT | DT40 TDP1 no CPT | KB-V1 cytotox | HT1080-NT tox
COc1ccccc1CNC(=O)CCC1N=C2c3ccccc3N=C(SCc3ccc(C)cc3C)N2C1=O (configuration not stated) | i | . | 16.4µM* | ? | ? | .
Cc1cc(-n2c(C)cc(C(=O)COc3ccc(F)c(F)c3)c2C)no1 | i | -6.0% | 23.1µM* | 20.6µM* | i | -0.3%
Cc1ccc(OCCOC(=O)c2cc(S(=O)(=O)N3CCCCC3)ccc2N2CCOCC2)cc1 | 4.61µM* | ? | 16.4µM* | 13µM* | 2.91µM* | -0.7%
COC1C(O)C(CO)OC1n1c(Br)nc2c(=O)[nH]c(N)nc21 (configuration not stated) | . | . | -11.7% | 1.2% | . | .
CC(C)Nc1ncnc2c1ncn2[C@H]1CN(Cc2ccc(F)cc2)C[C@@H](CO)O1 | i | ? | 1.7% | 5.1% | i | 7.8%
Cc1cc2ccccn2c1C(=O)c1ccccc1F | ? | ? | ? | ? | ? | 14.6µM*
Cc1ccc(CSc2nc3ccc(NC(=O)COc4ccccc4)cc3s2)cc1 | i | . | 14.6µM* | ? | ? | .
OCc1cn(-c2ccccc2)nc1-c1cc2ccccc2o1 | ? | 15.8% | ? | -3.0% | i | 21.0%
Cc1ccc(C)c(CN2CCN(c3ncccn3)CC2)c1 | i | -1.3% | 20.1% | -14.7% | i | -2.0%
Cc1ccc(NC(=O)CN2C(=O)S/C(=C\c3cc(Cl)c(OCC(=O)O)c(Cl)c3)C2=O)cc1 | i | 9.3% | 1.7% | -9.1% | i | 9.6%
Clc1cccc(Cl)c1/C=C/c1ccn[nH]1 | ? | ? | 18.4µM* | 10.3µM* | i | ?
COc1ccc(CCNC2=C(Cl)C(=O)N(CCc3ccc(OC)c(OC)c3)C2=O)cc1OC | ? | -11.4% | 14.6µM* | 10.3µM* | 20.6µM* | 0.1%
COc1cccc(-c2ccc(NC(=O)C3CCCN(Cc4ccccn4)C3)cc2)c1 (configuration not stated) | i | -2.2% | ? | ? | i | -6.3%
O=C(CC[C@H]1O[C@@H](n2ccc(=O)[nH]c2=O)[C@H](O)[C@@H]1O)NCCN1CCOCC1 | i | 21.2% | -0.5% | 10.0% | i | 23.0%
Cc1ccc(C(=O)Nc2ccc(-n3c(C)nc4ccccc4c3=O)cc2)cc1[N+](=O)[O-] | i | . | 9.2µM* | 7.31µM* | i | .
Cc1ccc(OCc2nc(-c3ccc(C(=O)N4CCN(c5ccc(Cl)cc5)CC4)cc3)oc2C)cc1 | i | . | ? | ? | i | .
Cc1cnc(C(=O)OCC(=O)Nc2ncc(Cl)cc2Cl)cn1 | i | -1.0% | -5.6% | 3.0% | i | 0.6%[9.24 µM]
CN1C(=O)c2cccc3c(S(=O)(=O)Nc4ccccc4F)ccc1c23 | i | -6.3% | -29.3% | -23.8% | ? | -1.3%
CCCCN1CC(=O)N2[C@H]3c4ccc(OC)cc4OC[C@@H]3[C@H](c3ccccc3)[C@]2(C)C1=O | i | 0.0% | ? | 23.1µM* | i | 0.0%
CSc1ccc(CN(C)Cc2cc(=O)oc3c(C)c(C)ccc23)cc1 | i | -6.0% | 20.6µM* | ? | i | -1.6%
Cc1ccn2c(NC3CCCCC3)c(-c3ccc(SC4CCCCC4)cc3)nc2c1 | ? | 2.0% | ? | 23.1µM* | 18.4µM* | 8.9%
O=S(=O)(c1ccc(Cl)cc1)N1CCN(S(=O)(=O)N2CCCCCC2)CC1 | i | 20.2% | 8.2% | -4.5% | i | 10.4%
COc1cc(C(C)=O)ccc1OCCCOc1cccc2cccnc12 | i | -19.1% | 18.4µM* | ? | ? | -17.5%
O=C1NC[C@@H](CCCCN2CCN(CCc3ccccc3)C(=O)C2=O)N(Cc2ccccc2)C1=O | i | 13.0% | -6.9% | -2.3% | i | ?
COc1ccc(N(C)S(=O)(=O)c2cccc(C(=O)N3CCN(S(=O)(=O)c4ccc(C)cc4)CC3)c2)cc1 | i | -23.6% | 25.9µM* | ? | ? | -1.0%
SMILES | KB-3-1 cytotox | HT1080 IDH1KD tx | DT40 TDP1 CPT | DT40 TDP1 no CPT | KB-V1 cytotox | HT1080-NT tox
CC1=Nc2ccc(C)c3nc(C)cc(c23)N1c1ccc(C)cc1 | i | -7.7% | ? | 16.4µM* | ? | -5.7%
NC(CO)C(=O)NNCc1ccc(O)c(O)c1O (configuration not stated) | ? | -1.8% | 3.66µM* | 4.61µM* | i | 11.8%
Cc1cc(N2CCC(C)CC2)nc2ccc(NC(=O)Cc3ccccc3Br)cc12 | i | . | 20.6µM* | 13µM* | i | .
CC(C)[C@H](NC(=O)c1c(F)cccc1F)C(=O)N1CCN(c2ccc(F)cc2)CC1 | i | 15.8% | ? | 20.6µM* | ? | 22.6%
CC(C)COP(=O)(OCC(C)C)C(O)c1ccc(F)cc1 (configuration not stated) | i | 10.7% | -15.4% | -18.4% | i | 7.2%
COc1ccc(S(=O)(=O)NCCc2sc(-c3cccnc3)nc2C)c(F)c1 | i | . | . | . | ? | .
Cc1ccc(OC(=O)c2cccc(S(=O)(=O)N3CCCC3)c2)c(-n2nc3ccccc3n2)c1 | i | 18.5% | 16.9% | -23.8% | ? | 3.7%
N#Cc1ccc(CN2CC[C@@]3(CCCN(C(=O)c4cccc(F)c4)C3)C2)cc1 | . | . | -0.8% | ? | . | .
Cc1ccn2cc(C34CC5CC(CC(C5)C3)C4)nc2c1 | i | -11.9% | ? | ? | i | -1.0%
N#Cc1cccc(-c2cncnc2NCCc2cnc[nH]2)c1 | . | . | -11.9% | -25.2% | . | .
CCn1c(NC(=S)Nc2ccccc2)nc2ccccc21 | i | -14.1% | 5.17µM* | 4.61µM* | i | ?
COc1ccc(SC[C@H](C)CN2CC[C@H](O)CCC2=O)cc1 | i | . | ? | -16.9% | i | .
Cc1c(Nc2nc(-c3ccc(Cl)cc3)cs2)c(=O)n(-c2ccccc2)n1C | ? | -16.5% | ? | 10.3µM* | 7.31µM* | -7.0%
CC(C1CC1)N(C(=O)c1ccccc1[N+](=O)[O-])c1ccccc1 (configuration not stated) | i | 0.4% | 20.6µM* | 8.2µM* | i | -9.4%
Cc1oc2ccc(O)c(CN3CCN(Cc4ccccc4)CC3)c2c1C(=O)Nc1cccc(Cl)c1C | . | . | 16.4µM* | -77.4% | . | .
Cc1ccc(OCC(=O)Nc2ccc3nc(SCC(=O)N4CCCC4)sc3c2)cc1C | . | . | -94.8% | 23.1µM* | . | .
CCOc1ccccc1CNc1ccc(O)cc1 | ? | ? | 16.4µM* | ? | i | 23.1µM*
COCc1ccc(C(=O)NCC2(N3CCCCC3)CCCCC2)cc1 | i | 20.9% | ? | 23.1µM* | i | ?
